# Values without a mark were called inactive. Active and inactive are the calls of the source. Rule as the data show it, unless noted: active = inhibition above about 28%; inactive = the rest.
# Columns and labels:
# [1] = target: Nuclear receptor coactivator 3 (Homo sapiens) (UniProt Q9Y6Q9); assay: NCOA3 GAL4-fusion reporter inhibition – cell-based, luminescence, quadruplicate, confirmation (AID 588792;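 active = mean inhibition over 43.08%, the solvent-only control mean plus 3 SD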;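 also: 0% = DMSO treated cells and 100% = gossypol at 36 µM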); conditions: HEK293 GAL4-SRC3 luciferase reporter, at 3.6 µM, active compounds read high
# [2] = tested on: transactivating tegument protein VP16 (Human herpesvirus 1), Gal4-VP16 luciferase reporter; assay: repression of VP16-driven luciferase reporter – cell-based, luminescence, high throughput, counter-screen for SRC3 inhibitor project (AID 588794; in the data active = inhibition above about 30%); conditions: mammalian cells, at 3.6 µM, active compounds read high
# [3] = target: Nuclear receptor coactivator 1 (Homo sapiens) (UniProt Q15788); assay: NCOA1 GAL4-fusion reporter inhibition – cell-based, luminescence, quadruplicate, confirmation (AID 588820;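 active = mean inhibition above 46.68%, the untreated control wells mean plus 3 SD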;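 also: 0% = DMSO wells and 100% = gossypol 36 µM treated wells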); conditions: HEK293 GAL4-SRC1 luciferase reporter, at 3.6 µM, active compounds read high
# [4] = repression of VP16-driven luciferase reporter – cell-based, luminescence, high throughput, counter-screen for SRC1 inhibitor project (AID 588824; in the data active = inhibition above about 25%); conditions: cell-based VP16 transactivation luciferase luminescence; at 3.6 µM; active compounds read high
# [5] = StAR promoter reporter inhibitors, counter-screen for LRH-1 inverse agonist project, cell-based, luminescence, high throughput (AID 651611); conditions: StAR promoter luciferase reporter counterscreen, at 3.6 µM, active compounds read high
# [6] = target: Nuclear receptor subfamily 5 group A member 2 (Homo sapiens) (UniProt O00482); assay: NR5A2 activity suppression in reporter cells – cell-based, luminescence, confirmation (AID 651613; in the data active = inhibition above about 42%;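 also: HEK293T cells co-transfected with LRH-1 and StAR promoter luciferase reporter; 0% = vehicle wells and 100% = parental cells lacking receptor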); conditions: cell-based LRH-1 luciferase reporter, inverse agonism; at 3.6 µM; active compounds read high
# [7] = target: Steroidogenic factor 1 (Homo sapiens) (UniProt Q13285); assay: inverse agonism at SF1 nuclear receptor – cell-based, luminescence, high throughput, counter-screen for LRH-1 inverse agonist project (AID 651614; in the data active = inhibition above about 44%;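 also: cells cotransfected with StAR promoter reporter and SF1 expression vector; 0% = vehicle on cells with receptor and 100% = vehicle on cells lacking receptor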); conditions: cell-based SF1 luciferase reporter, at 3.6 µM, active compounds read high
# [8] = compounds suppressing VP16-driven luciferase signal – cell-based, luminescence, high throughput, counter-screen for LRH-1 inverse agonist project (AID 651615; in the data active = inhibition above about 33%); conditions: Gal4-VP16 luciferase reporter cells, at 3.6 µM, active compounds read high
# [9] = tested on: transactivating tegument protein VP16 (Human herpesvirus 1); assay: compounds suppressing VP16-driven luciferase signal – cell-based, luminescence, single concentration, counter-screen for SRC2 inhibitor project (AID 652007; in the data active = inhibition above about 36%); conditions: cell-based VP16 transactivation luciferase reporter, at 8.9 µM, active compounds read high
# [10] = target: Nuclear receptor coactivator 2 (Homo sapiens) (UniProt Q15596); assay: inhibition of GAL4-SRC2 driven luciferase expression – cell-based, luminescence, HEK293, triplicate, confirmation (AID 652008;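 active = mean inhibition above 46.5%, the solvent-only control mean plus 3 SD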;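 also: 0% = DMSO-treated cells and 100% = Gossypol at 36 µM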); conditions: HEK293 GAL4-SRC2 luciferase reporter, at 8.9 µM, active compounds read high
# Nuclear receptor coactivator 1 (Homo sapiens), sequence (Q15788 whole entry, looked up, the tested form may be a part): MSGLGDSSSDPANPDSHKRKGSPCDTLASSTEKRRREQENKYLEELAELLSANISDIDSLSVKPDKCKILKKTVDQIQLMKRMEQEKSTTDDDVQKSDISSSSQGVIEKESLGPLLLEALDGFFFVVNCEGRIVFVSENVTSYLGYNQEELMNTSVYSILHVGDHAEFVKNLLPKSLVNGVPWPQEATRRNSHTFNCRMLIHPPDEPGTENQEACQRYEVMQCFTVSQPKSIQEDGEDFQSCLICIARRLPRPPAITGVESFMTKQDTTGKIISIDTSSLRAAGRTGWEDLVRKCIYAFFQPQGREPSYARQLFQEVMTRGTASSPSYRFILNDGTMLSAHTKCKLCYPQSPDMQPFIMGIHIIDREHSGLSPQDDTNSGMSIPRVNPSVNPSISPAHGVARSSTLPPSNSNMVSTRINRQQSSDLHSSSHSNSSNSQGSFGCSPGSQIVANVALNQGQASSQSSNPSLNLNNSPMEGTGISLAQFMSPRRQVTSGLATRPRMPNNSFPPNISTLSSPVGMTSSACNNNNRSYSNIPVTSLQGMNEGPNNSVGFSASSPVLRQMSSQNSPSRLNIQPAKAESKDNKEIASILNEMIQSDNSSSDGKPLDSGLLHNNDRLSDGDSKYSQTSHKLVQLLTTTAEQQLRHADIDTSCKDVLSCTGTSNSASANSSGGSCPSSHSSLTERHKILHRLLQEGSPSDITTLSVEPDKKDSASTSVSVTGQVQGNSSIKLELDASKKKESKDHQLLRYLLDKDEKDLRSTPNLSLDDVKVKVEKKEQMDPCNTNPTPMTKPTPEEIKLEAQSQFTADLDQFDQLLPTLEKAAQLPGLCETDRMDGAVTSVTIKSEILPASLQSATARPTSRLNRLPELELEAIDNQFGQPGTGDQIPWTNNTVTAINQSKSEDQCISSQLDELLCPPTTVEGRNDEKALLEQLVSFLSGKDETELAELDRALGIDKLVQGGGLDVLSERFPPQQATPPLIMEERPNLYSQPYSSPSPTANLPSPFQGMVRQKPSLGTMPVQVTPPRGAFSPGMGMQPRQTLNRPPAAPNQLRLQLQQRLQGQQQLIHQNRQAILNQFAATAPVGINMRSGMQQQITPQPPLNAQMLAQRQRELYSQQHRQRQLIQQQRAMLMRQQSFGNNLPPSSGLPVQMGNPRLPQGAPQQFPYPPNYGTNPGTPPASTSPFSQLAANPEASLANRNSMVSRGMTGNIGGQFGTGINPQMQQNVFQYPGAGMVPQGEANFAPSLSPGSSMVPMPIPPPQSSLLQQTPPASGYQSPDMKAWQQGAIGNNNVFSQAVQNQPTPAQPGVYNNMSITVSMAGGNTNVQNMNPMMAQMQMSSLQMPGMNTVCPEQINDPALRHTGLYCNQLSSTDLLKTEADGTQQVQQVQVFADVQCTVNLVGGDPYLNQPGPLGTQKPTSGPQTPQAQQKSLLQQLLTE
# Nuclear receptor coactivator 3 (Homo sapiens), sequence (Q9Y6Q9 whole entry, looked up, the tested form may be a part): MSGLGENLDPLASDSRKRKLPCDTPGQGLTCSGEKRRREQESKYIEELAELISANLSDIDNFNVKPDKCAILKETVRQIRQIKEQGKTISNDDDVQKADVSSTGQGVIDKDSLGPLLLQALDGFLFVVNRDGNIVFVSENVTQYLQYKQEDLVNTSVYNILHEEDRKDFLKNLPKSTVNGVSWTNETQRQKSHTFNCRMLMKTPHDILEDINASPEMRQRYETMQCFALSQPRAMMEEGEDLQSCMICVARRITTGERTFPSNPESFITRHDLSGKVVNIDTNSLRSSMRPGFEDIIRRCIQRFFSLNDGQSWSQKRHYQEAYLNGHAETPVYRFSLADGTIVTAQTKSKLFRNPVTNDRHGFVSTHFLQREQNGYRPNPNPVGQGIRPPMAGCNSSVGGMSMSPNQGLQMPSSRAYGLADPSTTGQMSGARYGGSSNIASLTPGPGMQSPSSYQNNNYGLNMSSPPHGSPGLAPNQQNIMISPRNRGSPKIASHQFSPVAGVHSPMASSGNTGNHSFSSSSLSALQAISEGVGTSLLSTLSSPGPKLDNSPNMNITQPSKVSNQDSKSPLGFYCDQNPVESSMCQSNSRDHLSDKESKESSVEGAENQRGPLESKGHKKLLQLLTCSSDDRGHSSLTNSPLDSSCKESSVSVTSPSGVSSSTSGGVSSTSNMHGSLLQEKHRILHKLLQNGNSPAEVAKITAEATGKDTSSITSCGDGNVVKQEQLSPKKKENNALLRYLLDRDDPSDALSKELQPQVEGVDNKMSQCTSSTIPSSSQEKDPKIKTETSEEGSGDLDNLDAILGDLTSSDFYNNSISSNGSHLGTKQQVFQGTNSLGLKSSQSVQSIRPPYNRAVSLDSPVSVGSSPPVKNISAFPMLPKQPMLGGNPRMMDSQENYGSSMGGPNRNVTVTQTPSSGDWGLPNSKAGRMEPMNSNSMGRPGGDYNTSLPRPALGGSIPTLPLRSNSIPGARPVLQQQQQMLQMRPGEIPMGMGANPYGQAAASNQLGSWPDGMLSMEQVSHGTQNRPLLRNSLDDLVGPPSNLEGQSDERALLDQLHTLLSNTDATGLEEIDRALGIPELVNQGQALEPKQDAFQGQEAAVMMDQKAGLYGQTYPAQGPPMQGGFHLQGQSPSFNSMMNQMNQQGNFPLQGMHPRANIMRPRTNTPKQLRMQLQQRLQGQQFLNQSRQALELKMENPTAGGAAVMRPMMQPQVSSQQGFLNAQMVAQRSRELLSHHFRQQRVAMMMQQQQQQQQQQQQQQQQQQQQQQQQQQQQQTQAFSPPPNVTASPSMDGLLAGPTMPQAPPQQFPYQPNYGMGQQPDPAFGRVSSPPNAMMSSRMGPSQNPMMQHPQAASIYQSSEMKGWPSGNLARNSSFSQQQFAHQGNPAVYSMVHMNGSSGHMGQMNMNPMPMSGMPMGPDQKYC
# Nuclear receptor subfamily 5 group A member 2 (Homo sapiens), sequence (O00482 whole entry, looked up): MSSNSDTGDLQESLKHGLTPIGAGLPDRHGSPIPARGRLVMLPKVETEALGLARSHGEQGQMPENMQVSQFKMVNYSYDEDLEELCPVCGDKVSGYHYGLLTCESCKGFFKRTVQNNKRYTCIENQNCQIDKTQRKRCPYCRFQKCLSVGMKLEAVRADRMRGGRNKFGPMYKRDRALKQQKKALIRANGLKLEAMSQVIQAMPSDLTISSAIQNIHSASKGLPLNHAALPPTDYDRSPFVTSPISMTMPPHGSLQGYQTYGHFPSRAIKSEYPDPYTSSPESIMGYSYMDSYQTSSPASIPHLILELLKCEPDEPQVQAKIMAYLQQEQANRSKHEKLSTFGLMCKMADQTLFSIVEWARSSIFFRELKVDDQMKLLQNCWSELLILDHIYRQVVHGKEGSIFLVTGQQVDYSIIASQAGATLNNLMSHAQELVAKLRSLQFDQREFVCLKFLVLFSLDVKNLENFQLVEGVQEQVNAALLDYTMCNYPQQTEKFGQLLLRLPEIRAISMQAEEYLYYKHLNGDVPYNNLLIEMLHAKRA
# Steroidogenic factor 1 (Homo sapiens), sequence (Q13285 whole entry, looked up, the tested form may be a part): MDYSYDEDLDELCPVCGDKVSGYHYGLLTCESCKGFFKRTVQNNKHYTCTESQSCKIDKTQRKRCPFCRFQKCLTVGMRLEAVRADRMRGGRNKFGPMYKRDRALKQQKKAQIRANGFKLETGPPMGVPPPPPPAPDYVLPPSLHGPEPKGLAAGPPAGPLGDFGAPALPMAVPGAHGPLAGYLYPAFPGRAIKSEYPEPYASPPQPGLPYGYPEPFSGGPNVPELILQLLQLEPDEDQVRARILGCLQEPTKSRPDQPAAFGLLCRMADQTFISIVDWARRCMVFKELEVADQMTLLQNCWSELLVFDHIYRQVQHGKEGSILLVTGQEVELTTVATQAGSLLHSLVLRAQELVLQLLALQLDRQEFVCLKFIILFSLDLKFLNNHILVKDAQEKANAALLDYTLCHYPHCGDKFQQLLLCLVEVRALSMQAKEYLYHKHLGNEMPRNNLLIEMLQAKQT
SMILES,inhibition [1],inhibition [2],inhibition [3],inhibition [4],inhibition [5],inhibition [6],inhibition [7],inhibition [8],inhibition [9],inhibition [10]
CC[C@@H](O)C[C@H]1CCC[C@@]2(C[C@@H]3OC(=O)/C=C/[C@@](C)(O)[C@@H](O)[C@H](C)[C@@H](O)[C@H](OC4CCC(N(C)C)C(C)O4)[C@@H](O)[C@](C)(O)CCCCC/C=C/[C@@H]4CC(C)(C)O[C@@]4(O)C[C@H](O2)[C@H]3C)O1 (some centres undefined),76.5% (active),85.9% (active),62.5% (active),85% (active),79.8% (active),105% (active),94% (active),87.9% (active),,
CC(=O)OC1CC2(O)C3CCC4CC(O)CCC4(C)C3CCC2(C)C1C1=CC(=O)OC1 (centres undefined),95.9% (active),84.3% (active),71.4% (active),83.3% (active),96.5% (active),111% (active),98.7% (active),91.9% (active),65.2% (active),45.1%
O=[N+]([O-])c1ccc(N(CCO)CCO)c2c1no[n+]2[O-],52.6% (active),27.8%,29.1%,14.5%,70.7% (active),76.2% (active),74.4% (active),28.9%,29.9%,56.3% (active)
CCOc1ccc(-c2cc(C)[n+](CCc3ccc(OC)c(OC)c3)c(-c3ccc(OCC)cc3)c2)cc1,53.6% (active),69.7% (active),60% (active),73.4% (active),70% (active),104% (active),92.3% (active),85.4% (active),,
Clc1ccc(C[n+]2c(-c3ccccc3)cc(-c3ccccc3)cc2-c2ccccc2)cc1,83.5% (active),66% (active),53.1% (active),73.6% (active),70.8% (active),110% (active),89.8% (active),94% (active),,

# Reference: PubChem BioAssay
